Pf growth 48h: P. falciparum growth inhibition at 48 hours (one generation); P. falciparum luciferase growth in erythrocytes, 48 h; Potency, µM (highest dose often 28.7 µM), without a hit: at the highest dose activity change, negative = inhibition, hits mostly inhibitors; hit rate 5.9% among 310,000; also: % is scaled to controls: 0 for no effect and ±100 for the full control effect
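Cell-based growth assay: transgenic P. falciparum expressing firefly luciferase, cultured in red cells within RPMI 1640 containing 0.5% w/v Albumax, 24 mM bicarbonate and gentamycin. A drop in luciferase activity indicates inhibition.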
HCV inhibitor: blocks hepatitis C virus. Huh7.5.1 HCVcc-Cre infection, luciferase reporter, 44 h. hit rate 3.4% among 340,000. Potency, µM (top dose mostly 41.8 µM), for inactives: top-dose activity change, negative = inhibition, actives largely listed as inhibitors. AID 651820; also: % is scaled to controls: 0 for no effect and ±100 for the full control effect
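Infectious HCV cell culture screen: compound-treated cells (1,000/well, pre-plated 4 h) are infected with HCVcc-Cre at roughly 0.5 moi and grown 44 h. Infection is quantified by luciferase signal after 15 min substrate incubation at room temperature.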
Vaccinia Venus: vaccinia inhibition (Venus reporter); Vaccinia virus Venus reporter expression, fluorescence; hit rate 0.46% among 330,000; Potency, µM (titrated, usually from 36.5 µM), for the others: top-dose activity change, negative = inhibition, hits mostly inhibitors; AID 720580; calls by dose curve; tested in A549 cells; also: % is scaled to controls: 0 for no effect and ±100 for the full control effect; nearly all actives have a fitted effect of over 30% in size
Pf growth 96h: P. falciparum growth inhibition at 96 hours; P. falciparum luciferase reporter growth, 96 h; Potency, µM (titrated, usually from 28.7 µM), inactives show at the top dose activity change, negative = inhibition, usual class: inhibitors; hit rate 6.9% among 320,000; also: % is scaled to controls: 0 for no effect and ±100 for the full control effect
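P. falciparum expressing integrated firefly luciferase grown in erythrocytes (2% hematocrit, 0.05% parasitemia final) with compounds for 96 hours at 37 C, 5% CO2. Growth inhibition read as loss of luminescence after adding luciferase detection reagent.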
NS1 function inh: inhibitors of influenza NS1 protein function; AID 2326; hit rate 0.4% among 270,000; Potency, µM (top dose mostly 46.1 µM), without a hit: top-dose activity, positive = more growth; calls by dose curve; also: actives are rising curves; nearly all actives have a fitted effect of over 50% in size
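In this qHTS, NS1 from influenza A is expressed in budding yeast, where it slows growth. Cells are switched from glucose to 2% galactose medium (pH 6.0, -URA), treated with compound, and growth recovery is read at OD600.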
Vaccinia mCherry: inhibitors of vaccinia virus infection (mCherry reporter signal); hit rate 0.63% among 310,000; AID 720579; Vaccinia virus mCherry reporter infection, fluorescence; Potency, µM (series often up to 36.5 µM), for inactives: top-dose activity change, negative = inhibition, hits mostly inhibitors; calls by dose curve; tested in A549 cells; also: % is scaled to controls: 0 for no effect and ±100 for the full control effect; nearly all actives have a fitted effect of over 35% in size
Numbers without * were called inactive. Compounds with a hit are over-represented: about 11% of the library has one in this group of screens. Unless noted, calls follow the shape of the dose curve; as a rule, active = well fitted inhibition curve with a large enough effect; inconclusive = small, poorly fitted or top-dose-only effect, or another doubt; inactive = no such curve, though single readings can be large or run the other way. Potency is read from the fitted curve at half-maximal effect.

Results for COc1ccc(CCNS(=O)(=O)c2cccc([N+](=O)[O-])c2)cc1OC ?
Pf growth 48h: 55%; HCV inhibitor: -4%; Vaccinia Venus: -13%; Pf growth 96h: 6%; NS1 function inh: -9%; Vaccinia mCherry: -6%

How did COc1ccc(-n2cnnc2SCC(=O)NC2CC2)cc1 do in these assays?
Vaccinia Venus: -16%; Vaccinia mCherry: inactive

Results for Cn1cc(CN2CCC(C(O)c3cccs3)CC2)c(-c2cccc(Cl)c2)n1 (configuration not stated) ?
Pf growth 48h: 9.3µM*; HCV inhibitor: 23%; Vaccinia Venus: -14%; Pf growth 96h: inconclusive; NS1 function inh: 2%; Vaccinia mCherry: inactive

How did O=C(NCCCNCCCNC(=O)c1ccc(/C=N/O)nc1)c1ccc(/C=N/O)nc1 do in these assays?
Pf growth 48h: 9.3µM*; HCV inhibitor: 14%; Pf growth 96h: 2.6µM*; NS1 function inh: 8%

How did CCOC(=O)c1cc2sccc2n1CC(=O)OC(C)C do in these assays?
Pf growth 48h: -26%; HCV inhibitor: -13%; Vaccinia Venus: 2%; Pf growth 96h: 9%; NS1 function inh: -14%; Vaccinia mCherry: -9%

Results for CCOc1cc(CNCCCN2CCOCC2)cc(Br)c1OCC(=O)Nc1cccc(C(F)(F)F)c1 ?
Pf growth 48h: 1.2µM*; HCV inhibitor: inconclusive; Pf growth 96h: 0.66µM*; NS1 function inh: -2%

How did CN(c1ccccc1)S(=O)(=O)c1cccc(NC(=O)COc2cccc([N+](=O)[O-])c2)c1 do in these assays?
Pf growth 48h: 13µM*; HCV inhibitor: inconclusive; Vaccinia Venus: -6%; Pf growth 96h: -19%; Vaccinia mCherry: -15%

Results for O=C1CC(/C=C/c2ccccc2)(C(=O)NC2CCCC2)N1c1ccc(S(=O)(=O)N2CCCC2)cc1 (configuration not stated) ?
Pf growth 48h: -15%; HCV inhibitor: -17%; Vaccinia Venus: -5%; Pf growth 96h: 10%; NS1 function inh: 24%; Vaccinia mCherry: -15%

Results for O=C(Nc1nccs1)C1CCCN1S(=O)(=O)c1ccc(Cl)cc1 (configuration not stated) ?
Pf growth 48h: -15%; HCV inhibitor: 4%; Vaccinia Venus: -4%; Pf growth 96h: 58%; NS1 function inh: 3%; Vaccinia mCherry: -11%

What do the screens show for `CCC(=O)c1ccc(OCC(=O)Nc2cccc(S(=O)(=O)N(C)c3ccccc3)c2)cc1`?
Pf growth 48h: inconclusive; HCV inhibitor: 11µM*; Pf growth 96h: -5%

How did CCN1CCc2c(sc(NC(=O)c3ccc(S(=O)(=O)N(CCOC)CCOC)cc3)c2C(N)=O)C1 do in these assays?
Vaccinia Venus: 3%; Vaccinia mCherry: -5%

What do the screens show for `CC(=O)c1ccc(Nc2cc(C)nc3c(C)cc(C)cc23)cc1`?
Pf growth 48h: 12µM*; HCV inhibitor: inconclusive; Vaccinia Venus: -25%; Pf growth 96h: inconclusive; Vaccinia mCherry: -30%

How did COc1ccccc1N1CCN(S(=O)(=O)c2c(C)[nH]c(C)c2C(=O)N2CCCCC2)CC1 do in these assays?
Pf growth 48h: -13%; HCV inhibitor: 16%; Vaccinia Venus: -18%; Pf growth 96h: 0%; NS1 function inh: 5%; Vaccinia mCherry: inactive

How did CCOc1ccc(C(=O)NCCc2sc(-c3ccc(C)cc3)nc2C)cc1 do in these assays?
Vaccinia Venus: -13%; Vaccinia mCherry: -19%

How did COC(=O)c1ccc(COc2ccccc2[N+](=O)[O-])o1 do in these assays?
Pf growth 48h: 29%; HCV inhibitor: -11%; Pf growth 96h: 48%; NS1 function inh: -13%

Results for COc1ccc(N/N=C(/C(C)=O)N2CCCc3ccccc32)cc1 ?
Pf growth 48h: 4%; HCV inhibitor: -58%; Vaccinia Venus: inconclusive; Pf growth 96h: 12µM*; NS1 function inh: -42%; Vaccinia mCherry: inconclusive
